Source: PubChem BioAssay (Tox21)
Several values for one entry are separate records, joined by “and”; a condition that tells them apart may be missing. Identical values can stand only once. The source holds several records for some structures; these can differ, active in one and inactive in another. Activity calls are given as the source filed them. Entries that show only a call come without a potency. Unless noted, calls follow the shape of the dose curve; as a rule, active = well fitted curve in the direction sought with a large enough effect in the repeat runs; inconclusive = weak or mixed curves; inactive = no such curve, though single readings can be large; an effect the other way counts as inactive or inconclusive.

Key:
[1] = qHTS assay to identify small molecule antagonists of the glucocorticoid receptor (GR) signaling pathway - cell viability counter screen (AID 720693); also: nearly all actives have a fitted effect of over 55% in size; also: potency is read from the fitted curve at half-maximal effect
[2] = qHTS assay for identifying genotoxic compounds that show differential cytotoxicity against isogenic chicken DT40 cell lines with known DNA damage response pathways - wild type cell line (AID 743012); also: nearly all actives have a fitted effect of over 60% in size; also: potency is read from the fitted curve at half-maximal effect
Summary of the method: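 First, wild type DT40 cells were plated at 300 per well and equilibrated about 0.5 h at 37 C/5% CO2. Next, compounds in DMSO were added and exposure lasted 40 h. Finally, CellTiter-Glo was added for 30 min at room temperature and luminescence recorded.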

[3] = qHTS assay for identifying genotoxic compounds that show differential cytotoxicity against isogenic chicken DT40 cell lines with known DNA damage response pathways - Rev3 mutant cell line (AID 743014); also: nearly all actives have a fitted effect of over 55% in size; also: potency is read from the fitted curve at half-maximal effect
[4] = qHTS assay for identifying genotoxic compounds that show differential cytotoxicity against isogenic chicken DT40 cell lines with known DNA damage response pathways - Rad54/Ku70 mutant cell line (AID 743015); also: nearly all actives have a fitted effect of over 60% in size; also: potency is read from the fitted curve at half-maximal effect
[5] = qHTS assay to identify small molecule antagonists of the androgen receptor (AR) signaling pathway - cell viability counter screen (AID 743033; also: nearly all actives have a fitted effect of over 45% in size; also: potency is read from the fitted curve at half-maximal effect)
[6] = qHTS assay to identify small molecule antagonists of the androgen receptor (AR) signaling pathway using the MDA cell line - cell viability counter screen (AID 743041; also: nearly all actives have a fitted effect of over 45% in size)
Summary of the method: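 MDA-kb2 AR-luc human breast carcinoma cells (MMTV-luciferase, AR/GR responsive) were treated with compounds plus R1881 agonist for 16 h at 37 °C. Viability was read as CellTiter-Fluor fluorescence in the same wells as the reporter assay.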

[7] = qHTS assay to identify small molecule antagonists of the thyroid receptor (TR) signaling pathway - cell viability counter screen (AID 743064); also: nearly all actives have a fitted effect of over 50% in size; also: potency is read from the fitted curve at half-maximal effect
Summary of the method: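 In-well cytotoxicity read by CellTiter-Fluor (30 min, 37 C) following 23.5 h exposure of GH3 cells bearing a TRE-luciferase sensor. Compounds were added alongside 1 nM (final) T3 to drive TR transactivation.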

[8] = qHTS assay to identify small molecule antagonists of the thyroid receptor (TR) signaling pathway (AID 743065); also: nearly all actives have a fitted effect of over 55% in size; also: potency is read from the fitted curve at half-maximal effect
Summary of the method: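 GH3.TRE-Luc rat pituitary cells carrying two TR response elements driving luciferase were plated for 4 h, given compound plus 1 nM T3 (final), and incubated 23.5 h at 37 C. ONE-Glo luminescence measured reporter inhibition; CellTiter-Fluor fluorescence tracked cytotoxicity.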

[9] = tested on: thyroid hormone receptor (rat, GH3 cells); assay: qHTS assay to identify small molecule agonists of the thyroid receptor (TR) signaling pathway (AID 743066; calls by dose curve)
[10] = biological target: Estrogen receptor (Homo sapiens) (UniProt P03372); assay: qHTS assay to identify small molecule antagonists of the estrogen receptor alpha (ER-alpha) signaling pathway (AID 743069; active = well fitted curve in the direction sought with a large enough effect in the signal ratio in the repeat runs, not every such curve was filed as active; inconclusive = weak or mixed curves, or effect the other way; inactive = no such curve, though single readings can be large or run the other way; the % refers to the signal ratio; also: potency is read from the fitted curve at half-maximal effect)
Estrogen receptor (Homo sapiens), sequence (P03372 whole entry, looked up): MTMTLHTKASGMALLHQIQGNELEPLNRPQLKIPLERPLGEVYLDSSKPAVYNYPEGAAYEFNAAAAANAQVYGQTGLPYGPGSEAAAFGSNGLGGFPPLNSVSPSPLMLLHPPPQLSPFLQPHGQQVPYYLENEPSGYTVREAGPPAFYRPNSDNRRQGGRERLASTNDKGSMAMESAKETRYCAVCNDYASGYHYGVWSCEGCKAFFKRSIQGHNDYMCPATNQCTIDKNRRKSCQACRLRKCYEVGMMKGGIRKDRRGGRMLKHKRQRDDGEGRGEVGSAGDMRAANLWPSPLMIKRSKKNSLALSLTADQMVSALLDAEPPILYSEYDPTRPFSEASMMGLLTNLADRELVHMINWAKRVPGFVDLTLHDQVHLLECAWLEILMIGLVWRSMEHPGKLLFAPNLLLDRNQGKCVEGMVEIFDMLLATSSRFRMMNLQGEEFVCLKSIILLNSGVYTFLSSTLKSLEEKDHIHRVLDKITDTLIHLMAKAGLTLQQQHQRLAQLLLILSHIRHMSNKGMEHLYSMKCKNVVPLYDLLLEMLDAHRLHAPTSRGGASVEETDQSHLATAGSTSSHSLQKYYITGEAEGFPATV
Summary of the method: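 HEK293 cells stably carrying an ER-alpha-UAS-bla beta-lactamase reporter were pre-cultured overnight in 2% charcoal-stripped FBS medium. Test compounds in DMSO were added together with 17beta-estradiol for 18 hr at 37C. Read-out was fluorescence after 2 hr with LiveBLAzer B/G FRET substrate at room temperature.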

[11] = qHTS assay to identify small molecule antagonists of the estrogen receptor alpha (ER-alpha) signaling pathway - cell viability counter screen (AID 743074; calls by dose curve; also: nearly all actives have a fitted effect of over 45% in size; also: potency is read from the fitted curve at half-maximal effect)
[12] = biological target: Estrogen receptor (Homo sapiens) (UniProt P03372); assay: qHTS assay to identify small molecule agonists of the estrogen receptor alpha (ER-alpha) signaling pathway (AID 743075; calls by dose curve)
[13] = qHTS assay to identify small molecule antagonists of the estrogen receptor alpha (ER-alpha) signaling pathway using the BG1 cell line (AID 743080; calls by dose curve;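 also: BG1 cells stimulated with 17beta-estradiol alongside compound; nearly all actives have a fitted effect of over 25% in size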; also: potency is read from the fitted curve at half-maximal effect)
Summary of the method: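 Quantitative HTS on the Tox21 10K library: BG1 cells with endogenous ER-alpha and ERE-luciferase reporter, 17beta-estradiol stimulation, 21.5 h compound exposure, luminescence endpoint with parallel fluorescence cytotoxicity counter-read.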

[14] = qHTS assay to identify small molecule antagonists of the estrogen receptor alpha (ER-alpha) signaling pathway using the BG1 cell line - cell viability counter screen (AID 743081);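 also: compound given together with 17beta-estradiol as the ER stimulus; nearly all actives have a fitted effect of over 45% in size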; also: potency is read from the fitted curve at half-maximal effect
Aromatase (Homo sapiens) = Aromatase (Homo sapiens) (UniProt P11511); assay: qHTS assay to identify aromatase inhibitors (AID 743083); also: nearly all actives have a fitted effect of over 55% in size; also: potency is read from the fitted curve at half-maximal effect
Aromatase (Homo sapiens), sequence (P11511 whole entry, looked up): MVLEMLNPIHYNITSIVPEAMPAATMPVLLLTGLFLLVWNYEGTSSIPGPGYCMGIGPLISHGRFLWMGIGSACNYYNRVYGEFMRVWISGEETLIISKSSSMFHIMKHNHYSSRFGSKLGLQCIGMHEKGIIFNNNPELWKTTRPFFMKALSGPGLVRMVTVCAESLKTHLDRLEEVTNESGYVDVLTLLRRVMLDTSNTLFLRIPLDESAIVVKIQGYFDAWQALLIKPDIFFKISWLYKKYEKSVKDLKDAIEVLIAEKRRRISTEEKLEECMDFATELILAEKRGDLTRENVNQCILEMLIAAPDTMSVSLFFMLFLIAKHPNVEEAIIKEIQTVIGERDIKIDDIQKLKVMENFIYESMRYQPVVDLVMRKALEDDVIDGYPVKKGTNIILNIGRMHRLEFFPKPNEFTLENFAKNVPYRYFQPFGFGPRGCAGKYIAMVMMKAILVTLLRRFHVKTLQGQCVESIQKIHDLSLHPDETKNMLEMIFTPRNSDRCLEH

[15] = biological target: Estrogen receptor (Homo sapiens) (UniProt P03372); assay: qHTS assay to identify small molecule agonists of the estrogen receptor alpha (ER-alpha) signaling pathway using the BG1 cell line (AID 743079); also: nearly all actives have a fitted effect of over 20% in size; also: potency is read from the fitted curve at half-maximal effect

Compound: O=C(COc1ccc(Cl)cc1)N1CCN(Cc2ccc3c(c2)OCO3)CC1
- Potency [1]: inactive
- Potency [2]: 29.8 µM (active)
- Potency [3]: 16.8 µM (active) and 54.5 µM (active)
- Potency [4]: 48.6 µM (active)
- Potency [5]: inactive
- Potency [6]: inactive
- Potency [7]: inactive
- Potency [8]: inactive
- Potency [9]: inactive
- Potency [10]: inactive
- Potency [11]: inactive and 30.9 µM (active)
- Potency [12]: inactive
- Potency [13]: 61.1 µM (active)
- Potency [14]: inactive
- Potency (Aromatase (Homo sapiens)): inactive

Compound: COc1ccc(C(=O)CC(=O)c2ccc(C(C)(C)C)cc2)cc1
- Potency [1]: inactive
- Potency [2]: inactive
- Potency [3]: inactive
- Potency [4]: inactive
- Potency [5]: inactive
- Potency [6]: inactive
- Potency [7]: 26.6 µM (active) and 65.8 µM (active)
- Potency [8]: 29.8 µM (active)
- Potency [9]: inactive
- Potency [11]: inactive
- Potency [14]: inactive
- Potency (Aromatase (Homo sapiens)): inactive

Compound: NNc1ccc(C(=O)O)cc1
- Potency [1]: inactive
- Potency [2]: inactive
- Potency [3]: inactive
- Potency [4]: inactive
- Potency [5]: inactive
- Potency [6]: inactive
- Potency [7]: inactive
- Potency [8]: inactive
- Potency [9]: inactive
- Potency [11]: inactive
- Potency [14]: inactive
- Potency (Aromatase (Homo sapiens)): inactive

Compound: NC=O
- Potency [1]: inactive
- Potency [2]: inactive
- Potency [3]: inactive
- Potency [4]: inactive
- Potency [5]: inactive
- Potency [6]: inactive
- Potency [7]: inactive
- Potency [8]: inactive
- Potency [9]: inactive
- Potency [14]: inactive
- Potency (Aromatase (Homo sapiens)): inactive

Compound: Nc1ccc(S(=O)(=O)Nc2cnc3ccccc3n2)cc1
- Potency [1]: inactive
- Potency [2]: inactive
- Potency [3]: inactive
- Potency [4]: inactive
- Potency [5]: inactive
- Potency [6]: inactive
- Potency [7]: inactive
- Potency [8]: inactive
- Potency [9]: inactive
- Potency [11]: inactive
- Potency [14]: inactive
- Potency (Aromatase (Homo sapiens)): inactive

Compound: O=c1oc(=O)c2cc3c(=O)oc(=O)c3cc12
- Potency [1]: inactive
- Potency [2]: inactive
- Potency [3]: inactive
- Potency [4]: inactive
- Potency [5]: inactive
- Potency [6]: inactive
- Potency [7]: inactive
- Potency [8]: inactive
- Potency [9]: inactive
- Potency [11]: inactive
- Potency [14]: inactive
- Potency (Aromatase (Homo sapiens)): inactive

Compound: CCCCC(CC)COP(=O)(OCC(CC)CCCC)OCC(CC)CCCC (centres undefined)
- Potency [1]: inactive
- Potency [2]: inactive
- Potency [3]: inactive
- Potency [4]: inactive
- Potency [5]: inactive
- Potency [6]: inactive
- Potency [7]: inactive
- Potency [8]: inactive
- Potency [9]: inactive
- Potency [11]: inactive
- Potency [14]: inactive
- Potency (Aromatase (Homo sapiens)): inactive

Compound: CN(C)CCN(Cc1cccs1)c1ccccn1
- Potency [1]: inactive
- Potency [2]: 29.8 µM (active) and inactive
- Potency [3]: inactive
- Potency [4]: inactive
- Potency [5]: inactive
- Potency [6]: inactive
- Potency [7]: inactive
- Potency [9]: inactive
- Potency [10]: inactive
- Potency [11]: inactive
- Potency [12]: inactive
- Potency [15]: inactive
- Potency [13]: inactive
- Potency [14]: inactive

Compound: CC(=O)Oc1ccccc1C(=O)Nc1ncc([N+](=O)[O-])s1
- Potency [1]: 11.2 µM (active)
- Potency [2]: 13.3 µM (active)
- Potency [3]: 10.6 µM (active) and 62.4 µM (active)
- Potency [4]: 13.3 µM (active)
- Potency [5]: inactive and 7.06 µM (active)
- Potency [6]: inactive
- Potency [7]: 29.8 µM (active) and 19.7 µM (active)
- Potency [8]: 11.9 µM (active) and 7.85 µM (active)
- Potency [9]: inactive
- Potency [10]: inactive
- Potency [11]: 7.56 µM (active)
- Potency [12]: inactive
- Potency [15]: 0.668 µM (active)
- Potency (Aromatase (Homo sapiens)): inactive and 19.7 µM (active)

Compound: O=Cc1ccccc1O
- Potency [1]: inactive
- Potency [2]: inactive
- Potency [3]: inactive
- Potency [4]: inactive
- Potency [5]: inactive
- Potency [6]: inactive
- Potency [7]: inactive
- Potency [8]: inactive
- Potency [9]: inactive
- Potency [10]: inactive
- Potency [12]: inactive
- Potency [13]: inactive
- Potency [14]: inactive
- Potency (Aromatase (Homo sapiens)): inactive

Compound: COC(=O)C1=C(C)NC(C)=C(C(=O)OCCN(C)Cc2ccccc2)C1c1cccc([N+](=O)[O-])c1 (centres undefined)
- Potency [1]: inactive
- Potency [2]: 9.44 µM (active) and 19.2 µM (active)
- Potency [3]: 11.9 µM (active) and 21.6 µM (active)
- Potency [4]: 10.6 µM (active) and 19.2 µM (active)
- Potency [5]: 48.7 µM (active)
- Potency [6]: inactive
- Potency [7]: 13.3 µM (active) and 19.2 µM (active)
- Potency [8]: 9.44 µM (active) and 17.1 µM (active)
- Potency [9]: inactive
- Potency [10]: 23.9 µM [inconclusive] (active)
- Potency [11]: inactive
- Potency [12]: inactive
- Potency [14]: 54.2 µM (active)
- Potency (Aromatase (Homo sapiens)): 29.8 µM (active) and 60.8 µM (active)

Compound: Cc1ncc[nH]1
- Potency [1]: inactive
- Potency [2]: inactive
- Potency [3]: inactive
- Potency [4]: inactive
- Potency [5]: inactive
- Potency [6]: inactive
- Potency [7]: inactive
- Potency [8]: inactive
- Potency [9]: inactive
- Potency [11]: inactive
- Potency [14]: inactive
- Potency (Aromatase (Homo sapiens)): inactive
